Only some compounds are listed: those with a hit (about 1.4% of all), similar ones and a draw of the others.
IDE act: activators of human insulin-degrading enzyme in cells; activation, % at 5.96 µM; HEK cells, FAbeta-B cleavage, fluorescence polarization; 0% vehicle, 100% cell-free pure enzyme wells; actives 0.073% (n = 340,000); AID 493087;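 active = activation above the mean of all tested compounds plus 3 SD, set per screening campaign, cut at about 17% in these data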
TPT1 inh: inhibitors of Candida albicans tRNA 2'-phosphotransferase TPT1 | recombinant caTPT1, FP RNA substrate dephosphorylation | inhibition, % at 5 µM | actives 0.81% (n = 300,000) | AID 1962;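 active = inhibition above the mean of all tested compounds plus 3 SD, set per screening campaign, cut at about 24% in these data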;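 note: plate controls were DMSO alone for no effect and ferristatin control at 100 nM for full effect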
IDE cell inh: cellular human IDE inhibition. P14735. HEK cells, FAbetaB cleavage, fluorescence polarization. inhibition, % at 5.59 µM. actives 0.41% (n = 320,000). AID 434962;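 active = percent inhibition above the average of all tested compounds plus 3 SD, set per screening campaign, cut at about 16% in these data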;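 note: IDE supplied by intact live HEK cells; FP after avidin binding of uncleaved biotin substrate so inhibition keeps polarization high; 0% = DMSO wells and 100% = 60 µM reference IDE inhibitor Ii1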
CRFR2-BP ag: CRF-BP/CRF-R2 complex agonism | HEK293 CRF-R2/CRF-BP, calcium dye fluorescence (FLIPR); percent of saturating CRF peptide response | activation, % at 13.2 µM | actives 0.46% (n = 350,000) | AID 588473;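 active = activation of at least 50%, plus an integration ratio under a set limit after plate pattern correction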;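 note: plate controls were neutral control wells without compound for no effect and CRF at EC100 for full effect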
HNF4A DNA FP: change in binding of human HNF4 alpha to DNA; P41235; HNF4a-FITC DNA binding, fluorescence polarization, 1 h; activity change, % at 10 µM; actives 0.3% (n = 360,000); AID 1224865; in the data active = activity change above about 30%, passing the limit was not always enough
Target sequence (P41235 whole entry, looked up): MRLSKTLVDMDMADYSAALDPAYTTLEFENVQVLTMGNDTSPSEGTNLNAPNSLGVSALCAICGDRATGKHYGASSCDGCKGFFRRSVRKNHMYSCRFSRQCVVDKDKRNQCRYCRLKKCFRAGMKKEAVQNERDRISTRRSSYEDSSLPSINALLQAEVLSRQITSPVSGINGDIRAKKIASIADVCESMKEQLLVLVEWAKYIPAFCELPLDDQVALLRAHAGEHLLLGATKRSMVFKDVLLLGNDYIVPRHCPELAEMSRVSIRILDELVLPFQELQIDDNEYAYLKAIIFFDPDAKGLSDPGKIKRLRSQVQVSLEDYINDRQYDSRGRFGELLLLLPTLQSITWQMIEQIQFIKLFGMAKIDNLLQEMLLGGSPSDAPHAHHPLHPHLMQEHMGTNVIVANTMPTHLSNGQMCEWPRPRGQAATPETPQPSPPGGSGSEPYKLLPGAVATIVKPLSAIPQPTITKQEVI
IDE cell inh cf: confirmation of human insulin-degrading enzyme inhibitors in cells; HEK cells, FAbetaB cleavage, fluorescence polarization; inhibition, % at 5.59 µM; shares compounds with IDE cell inh; actives 51% (n = 1,200);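 active = mean inhibition across triplicate wells above the cutoff set by the earlier primary insulin-degrading enzyme screen, cut at about 16% in these data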;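 note: 0% = DMSO wells and 100% = 60 µM reference IDE inhibitor Ii1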
HEK293 tox: kills HEK cells in IDE inhibitor counter-screen; shares compounds with IDE cell inh; HEK293 cytotoxicity, ATP luminescence; inhibition, % at 5.59 µM; actives 28% (n = 1,200); AID 449730; in the data active = inhibition above about 22%;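 note: 0% = vehicle wells and 100% = reference cytotoxic drug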
FP fluor counter: fluorescence interference counter-screen for IDE inhibitors; FP counterscreen for fluorescent artifacts, IDE probe project; shares compounds with IDE cell inh; AID 588718; IC50, µM; 30 tested, under 10 active; call rule not given here
* = called active by the depositor; . = not tested or not shown.

SMILES	IDE act	TPT1 inh	IDE cell inh	CRFR2-BP ag	HNF4A DNA FP	IDE cell inh cf	HEK293 tox	others
Cc1ccc2c(c1)C1NC(=S)NC(C)(O2)C1C(=O)Nc1ccc(Cl)cc1 (configuration not stated)	-12	2	17*	-2	-4	9	13
CCOc1cc(/C=C2\CN(CC)C/C(=C\c3ccc(O)c(OCC)c3)C2=O)ccc1O	0	4	2	0	2	.	.
N#Cc1cccc(C(=O)C(=O)N2CCN(C(=O)OCc3ccccc3)CC2)c1	.	.	.	.	-1	.	.
COC(=O)c1cc2ccc(OC)cc2c2cc(OC)c(OC)cc12	-5	.	-5	-4	-1	.	.
COc1cc(/C=C2\SC(=S)N(NC(C)=O)C2=O)ccc1OC(=O)c1ccco1	-17	.	22*	0	27	66*	11	FP fluor counter=>55
CCSc1ccccc1C(=O)Nc1cc(OC)c(OC)c(OC)c1	-9	-1	18*	2	3	10	9
COc1cccc(/C=N/n2c(SC)nnc2-c2ccccc2)c1O	-34	-1	25*	8	3	40*	27*
Cc1cccc(NC(=O)c2nc[nH]c2C(=O)Nc2ccccc2F)c1	.	.	.	-1	4	.	.
Nc1ccc2c3c(cccc13)CC2	-5	1	43*	3	7	3	4
COc1cc2oc(=O)ccc2cc1[C@@H](O)[C@@H]1OC(C)(C)OC1(C)C	0	.	0	-1	-2	.	.
CCOc1ccc(NC(=O)CSc2nc3[nH]ncc3c(=O)n2-c2ccccc2OC)cc1	-38	-6	62*	1	-1	8	7
O=C(NCC(O)c1nc2ccccc2[nH]1)c1cc([N+](=O)[O-])ccc1F (configuration not stated)	.	.	.	.	0	.	.
CC(NC(=O)c1ccc(N(C)C)c([N+](=O)[O-])c1)c1ccc(-n2ccnc2)cc1 (configuration not stated)	-4	0	19*	-2	3	8	12
O=C(C1CC1)N1CCN(c2ccnc3cc(Cl)ccc23)CC1	-31	-3	22*	-1	-3	16*	13	FP fluor counter=>55
O=C(CSc1cccc[n+]1[O-])NC1CCCCC1	6	.	0	1	-6	.	.
CSc1nsc(SCC(=O)Nc2ccccc2C(=O)O)n1	-10	-3	17*	0	3	15	12
Cc1ccc(S(=O)(=O)N2CCCN(C(=O)c3cc4ccccc4[nH]3)CC2)cc1	-16	4	16*	0	0	5	9
Cc1cc(C)cc(NC(=S)N2CCC(C(=O)c3ccc(F)cc3)CC2)c1	-3	.	.	2	2	.	.
CCOC(=O)C1=C(c2ccccc2)NC(SCC(N)=O)=C(C#N)C1c1cccnc1 (configuration not stated)	-1	-1	2	-1	-6	.	.
COc1ccc(NC(=O)c2cc3c(Cl)nc4ccccc4c3s2)cc1OC	-16	-2	19*	0	-1	14	17
CC(=O)N1CC[n+]2c(-c3ccc(Cl)cc3)csc21	-14	1	22*	-4	0	2	14
Cc1[nH]c(=O)[nH]c(=S)c1C(=O)Nc1ccc(Cl)c(Cl)c1	-13	-1	26*	-1	-2	2	11
CC(=O)Nc1ccc(N/C(N)=N/c2nc(C)cc(C)n2)cc1	5	-2	7	-2	3	.	.
Cc1ccc(/C=C/C(=O)NC(=S)Nc2ccc(S(=O)(=O)Nc3cc(C)on3)cc2)cc1	-10	-1	25*	0	4	21*	8
Cc1ccc(-c2nc(C(=O)Nc3cccc(C(F)(F)F)c3)cs2)cc1	.	.	.	.	.	.	.	FP fluor counter=>55
SMILES	IDE act	TPT1 inh	IDE cell inh	CRFR2-BP ag	HNF4A DNA FP	IDE cell inh cf	HEK293 tox	others
Fc1ccc(-c2noc(-c3ccc4c(c3)CCO4)n2)cc1	.	1	2	-1	3	.	.
Cn1c(SCCOc2ccc(Cl)cc2)nnc1-c1ccncc1	-48	0	44*	-3	1	15	16
O=C(CSc1nnc(-c2cccc(Cl)c2)n1Cc1ccco1)Nc1ccc2cn[nH]c2c1	.	.	.	.	.	.	.	FP fluor counter=>55
Cn1nc(N)c2c(-c3ccc(Cl)cc3)c(C#N)c(N)nc21	-7	2	16*	2	-3	4	7
N=c1c2c(n(Cc3ccc(F)cc3)c3c1CCC3)CCCC2	-1	0	-3	-1	-3	.	.
CCC(=O)OCC(=O)c1c(N)n(Cc2ccccc2)c(=O)n(C)c1=O	-5	1	2	-1	0	.	.
O=C(C1=C[C@H](c2coc3ccccc3c2=O)C[C@H](OCCCCO)O1)N1CCN(Cc2ccc3c(c2)OCO3)CC1	-6	-4	17*	-4	5	2	17
CCOc1ccc(/C=C2/SC(=O)NC2=S)cc1	-3	0	33*	2	7	2	14
Cc1ccccc1N(CC(=O)Nc1ccccc1C(=O)O)S(C)(=O)=O	-34	2	23*	4	-6	14	6
CC(=O)c1ccc(N2CCN(CC(=O)NC(=O)NCc3ccccc3)CC2)cc1	-2	.	7	0	-3	.	.
Cn1c(=O)c(C(=O)CN2CCCc3ccccc32)c(N)n(Cc2ccccc2)c1=O	0	24	31*	2	6	17*	22	FP fluor counter=>55
Cc1[nH]n(-c2ccccc2)c(=O)c1/C=N/N(c1ccccc1)c1ccccc1	4	-2	-7	0	-5	.	.
CSc1ccc(C2C(C#N)=C(N)Oc3c2ccc(=O)c2c(C)oc(C)c32)cc1 (configuration not stated)	-31	40*	30*	7	31	109*	25*
O=C(Nc1cccc(C(F)(F)F)c1)c1csc(-c2ccccc2)n1	.	.	.	.	.	.	.	FP fluor counter=>55
COc1ccc(-c2nnc(Nc3nc4c(OC)cccc4s3)o2)cc1	-15	-9	24*	-2	-14	19*	8
Cn1c(N)c(C(=O)COC(=O)CSc2ccc3ccccc3c2)c(=O)n(C)c1=O	-4	2	18*	-1	1	6	7
CN(CCC1CCOCC1)C(=O)C1CCC(=O)N(CCc2cccc(F)c2)C1 (configuration not stated)	2	-2	7	0	-1	.	.

Compound activity from PubChem.
